Laboratory results as given in the supplement of paper PMC8269313.
Where a name gives a salt, the structure may show the parent alone.

System: 4T1
Experiment: % inhibition of 4T1 cell number vs DMSO control; higher = stronger growth inhibition
Conditions: 1 µM, 3 days
How it was run: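 4T1-H2B-GFP mouse breast cancer cells (3000 per well, 2% FBS medium) were seeded in 96-well imaging plates on plastic, denuded lung or mCAF1 fibroblast-derived matrix, Matrigel (15 μg/mL) or 0.2% gelatin; edge wells were left unused. After 16 h, kinase inhibitors were added at 1 μM final for 3 days. Plates were formalin-fixed, DAPI-stained and imaged on an INCell Analyzer 2200, and GFP-positive nuclei were counted. Percent inhibition of cell number was calculated relative to DMSO control.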

[1] = substrate: lung fibroblast-derived matrix
[2] = substrate: mCAF1 fibroblast-derived matrix

SMILES | % inhibition of 4T1 cell number (substrate: Matrigel) [%] | % inhibition of 4T1 cell number (substrate: gelatin) [%] | % inhibition of 4T1 cell number [1] [%] | % inhibition of 4T1 cell number [2] [%] | % inhibition of 4T1 cell number (substrate: plastic) [%]
CC(C)(C)c1ccc(S(=O)(=O)Nc2ccc(-n3ccnc3)cc2)cc1 [Stem-Cell Factor/c-Kit Inhibitor, ISCK03] | 40.2 | 60.6 | 90.5 | 7.06 | 39.4
COc1nccc(-c2c(-c3ccc(F)cc3)ncn2C2CCC(O)CC2)n1 (stereo not given) | 46.2 | 34.2 | -8.71 | -18.3 | 19.8
Cc1ccc(NC2=CC(=O)c3sc(C)nc3C2=O)cc1 [Cdk4 Inhibitor III] | -14.1 | 30.5 | 99.5 | 12.4 | -21.1
O=C(Nc1cc(C(F)(F)F)cc(C(F)(F)F)c1)c1cc(Cl)ccc1O [IKK-2 Inhibitor V] | 91.1 | 90.6 | 80.7 | 82.9 | 94.5
N#C/C(=C(/N)Sc1ccccc1N)c1cccc(C(O)c2ccncc2)c1 (stereo not given) [MEK Inhibitor I] | -42.3 | 30.7 | 50.2 | 40.9 | -71.7
CCN(CC)CCCCN1c2ccccc2Oc2ccc(Cl)cc21 [Akt Inhibitor X] | 72.7 | 46.6 | -2.93 | -26.9 | 40
NC(=O)Nc1sc(-c2ccccc2)cc1C(N)=O [IKK-2 Inhibitor VI] | -32 | -1.17 | -16 | 28.5 | -60
COc1cc2ncnc(Nc3ccc(Cl)cc3Cl)c2cc1OC [Ste11 MAPKKK Activation Inhibitor] | 42 | 66.8 | 0.704 | -27.6 | 36.1
NS(=O)(=O)c1ccc(N=Nc2c(O)[nH]c3ccc(Br)cc23)cc1 [Cdk2 Inhibitor II] | 14.7 | 31.6 | -5.54 | 18.1 | -9.24
Nc1nc(Nc2ccc(S(N)(=O)=O)cc2)nn1C(=S)Nc1c(F)cccc1F [Cdk1/2 Inhibitor III] | 90.1 | 90 | 1.23 | 97.8 | 95.5
CC[C@H](CO)Nc1nc(NCc2ccccc2O)c2ncn(C(C)C)c2n1 [Olomoucine II] | 13.3 | 23.4 | 19.8 | 13.3 | 23.7
O=c1cc(N2CCNCC2)oc2c(-c3ccccc3)cccc12 | -14.2 | -6.29 | -1.5 | 6.84 | -42.8
CS(=O)(=O)c1ccc(-c2nc(-c3ccc(F)cc3)c(-c3ccncc3)[nH]2)cc1 | 37.9 | 63 | -4.16 | 14.7 | 52.9
O=S(=O)(NCCNC/C=C/c1ccc(Br)cc1)c1cccc2cnccc12 [H-89, Dihydrochloride] | -2.21 | 25.6 | -2.1 | 36 | -37.5
O=C(c1ccccc1)c1ccc(N2CCOCC2)cc1O [DNA-PK Inhibitor V] | 58 | 77.4 | -6.09 | 54.5 | 92.7
COc1cc2ncnc(Nc3ccc(Oc4ccccc4)cc3)c2cc1OC [Src Kinase Inhibitor I] | -19.5 | -6.86 | -13.5 | 32.6 | -35.4
Nc1n[nH]c(N)c1N=Nc1ccc(O)cc1 [Cdk9 Inhibitor II] | 11 | 10.5 | -8.89 | -4.98 | 12
c1nc2c(NC3CCCCC3)nc(Nc3ccc(N4CCOCC4)cc3)nc2[nH]1 [Reversine] | 91 | 89.5 | 7.75 | 85.6 | 63.1
N#Cc1c(C2CCNCC2)cc(-c2c(O)cccc2OCC2CC2)nc1N [IKK-2 Inhibitor VIII] | -23.5 | -17.9 | -4.53 | 9.43 | -39.2
CSc1nc(-c2ccnc(NC(C)c3ccccc3)c2)c(-c2ccc(F)cc2)[nH]1 (stereo not given) [p38 MAP Kinase Inhibitor III] | -9.55 | -7.6 | 10.6 | 23.1 | -65
Cc1nc2cc3nc(-c4cccs4)cnc3cc2n1C | 47.1 | -31.4 | -7.74 | -22.1 | 37.6
O=C(c1ccc(Nc2nccc(-c3cc4ccccc4s3)n2)cc1)N1CCC(N2CCCC2)CC1 [IKK Inhibitor VII] | 81.6 | 55.4 | -10 | 52.9 | -20.6
Oc1ccc(-c2nc(-c3ccc(F)cc3)c(-c3ccncc3)[nH]2)cc1 | 19.2 | 56 | -2.55 | 38.9 | 30.1
CN(C)S(=O)(=O)c1ccc2c(c1)/C(=C/c1cc3c([nH]1)CCCC3)C(=O)N2 | -10.2 | 2.33 | -16.4 | -22.1 | -51.8
O=c1cc(N2CCOCC2)oc2c1ccc1ccccc12 [DNA-PK Inhibitor II] | 9.66 | -23.4 | 34.1 | -9.82 | -13
Cc1cc(C)c(/C=C2\C(=O)Nc3ccccc32)[nH]1 [VEGF Receptor 2 Kinase Inhibitor III] | 14.1 | 30.2 | -11.5 | -25 | 2.08
NC(=O)Nc1cc(-c2ccccc2)sc1C(N)=O [IKK-2 Inhibitor XI] | 48 | 55 | 2.01 | 19.8 | 28.6
